# Experimental data: publication PMC7862700, “An all-to-all approach to the identification of sequence-specific readers for epigenetic DNA modifications on cytosine”
# Columns and labels:
# Assay in all cases: DAPPL (digital affinity profiling via proximity ligation, sequencing); 10 mM Tris-HCl pH 7.5, 50 mM NaCl, 1 mM DTT, 4% glycerol, room temperature, 30 min; GST-TFs on glutathione beads, 16-mer random dsDNA library, 0.1% formaldehyde crosslink after washing; high values mean tight binding
# FLI1 = target: T1, FLI1 (Homo sapiens, UniProt Q01543 1-452); conditions: protein: recombinant; tags: N-terminal GST; dsDNA, one strand shown
# T1 sequence: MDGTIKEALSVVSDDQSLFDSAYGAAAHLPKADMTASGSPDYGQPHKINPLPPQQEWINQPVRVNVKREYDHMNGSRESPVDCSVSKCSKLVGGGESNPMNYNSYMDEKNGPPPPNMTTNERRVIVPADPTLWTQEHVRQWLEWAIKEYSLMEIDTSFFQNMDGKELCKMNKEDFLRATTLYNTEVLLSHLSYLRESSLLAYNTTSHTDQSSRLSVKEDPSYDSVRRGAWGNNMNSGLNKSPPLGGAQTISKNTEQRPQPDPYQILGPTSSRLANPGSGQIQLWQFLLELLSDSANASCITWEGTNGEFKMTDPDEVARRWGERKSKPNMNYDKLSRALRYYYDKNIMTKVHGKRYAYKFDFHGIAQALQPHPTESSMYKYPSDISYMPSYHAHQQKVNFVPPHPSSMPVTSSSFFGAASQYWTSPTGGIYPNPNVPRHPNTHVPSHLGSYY
# Outline: (§1)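 Human transcription factors were made in yeast as GST fusions, captured on glutathione beads and barcoded with DNA. With a tag-only sample included, the pool was incubated with 200 nmole of a random double-stranded 16-mer DNA library in Tris/NaCl/DTT/glycerol buffer at room temperature for 30 min, then crosslinked with 0.1% formaldehyde after washing, ligated by proximity, amplified and sequenced. For binding signal, each hexamer's read frequency for a factor is divided by its frequency for the tag-only sample.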
# ELK1 = target: T2, ELK1 (Homo sapiens, UniProt P19419 1-428); conditions: protein: recombinant; tags: N-terminal GST; dsDNA, one strand shown
# T2 sequence: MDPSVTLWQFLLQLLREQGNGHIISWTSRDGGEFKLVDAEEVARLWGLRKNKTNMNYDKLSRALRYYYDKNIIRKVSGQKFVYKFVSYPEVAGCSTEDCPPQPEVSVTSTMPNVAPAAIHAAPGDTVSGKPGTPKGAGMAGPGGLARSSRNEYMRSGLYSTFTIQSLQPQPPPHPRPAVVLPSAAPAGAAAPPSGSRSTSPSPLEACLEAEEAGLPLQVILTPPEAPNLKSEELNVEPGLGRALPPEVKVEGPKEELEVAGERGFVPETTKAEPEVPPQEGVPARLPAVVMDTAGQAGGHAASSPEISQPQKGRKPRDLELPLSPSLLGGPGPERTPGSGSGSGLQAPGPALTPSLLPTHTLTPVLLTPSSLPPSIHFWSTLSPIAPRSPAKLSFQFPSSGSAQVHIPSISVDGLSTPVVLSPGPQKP
# Outline: as §1
# GABPA = target: T3, GABPA (Homo sapiens, UniProt Q06546 1-454); conditions: protein: recombinant; tags: N-terminal GST; dsDNA, one strand shown
# T3 sequence: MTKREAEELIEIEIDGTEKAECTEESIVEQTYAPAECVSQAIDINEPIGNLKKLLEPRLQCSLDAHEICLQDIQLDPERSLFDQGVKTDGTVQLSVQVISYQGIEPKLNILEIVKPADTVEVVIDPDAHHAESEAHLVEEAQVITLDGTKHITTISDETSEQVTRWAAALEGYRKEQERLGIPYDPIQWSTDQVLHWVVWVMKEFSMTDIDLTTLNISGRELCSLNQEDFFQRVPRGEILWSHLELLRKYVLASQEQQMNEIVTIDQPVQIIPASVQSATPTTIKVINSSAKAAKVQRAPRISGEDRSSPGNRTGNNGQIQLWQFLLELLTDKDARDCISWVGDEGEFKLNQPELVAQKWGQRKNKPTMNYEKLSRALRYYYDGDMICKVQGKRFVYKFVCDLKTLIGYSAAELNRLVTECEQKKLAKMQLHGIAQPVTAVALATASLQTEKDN
# Outline: as §1
# ERG = target: T4, ERG (Homo sapiens, UniProt P11308 1-479); conditions: protein: recombinant; tags: N-terminal GST; dsDNA, one strand shown
# T4 sequence: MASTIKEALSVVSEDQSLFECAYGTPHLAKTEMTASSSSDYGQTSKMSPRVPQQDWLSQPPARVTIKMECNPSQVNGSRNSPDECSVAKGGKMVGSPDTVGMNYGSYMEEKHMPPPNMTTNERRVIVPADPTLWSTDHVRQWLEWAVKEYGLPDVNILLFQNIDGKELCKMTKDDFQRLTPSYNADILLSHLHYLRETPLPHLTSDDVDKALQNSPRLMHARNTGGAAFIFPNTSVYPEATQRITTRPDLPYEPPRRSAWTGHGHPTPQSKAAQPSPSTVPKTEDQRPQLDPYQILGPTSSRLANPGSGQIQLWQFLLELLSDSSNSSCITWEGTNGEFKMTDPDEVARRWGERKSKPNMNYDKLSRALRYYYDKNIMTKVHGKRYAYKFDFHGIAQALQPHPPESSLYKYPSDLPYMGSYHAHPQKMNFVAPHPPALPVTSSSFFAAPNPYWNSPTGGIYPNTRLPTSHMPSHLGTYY
# Outline: as §1
# ELF1 = ELF1 (Homo sapiens, UniProt P32519 1-619); conditions: protein: recombinant; tags: N-terminal GST; dsDNA, one strand shown
# Outline: as §1
# EHF = target: T5, EHF (Homo sapiens, UniProt Q9NZC4 1-300); conditions: protein: recombinant; tags: N-terminal GST; dsDNA, one strand shown
# T5 sequence: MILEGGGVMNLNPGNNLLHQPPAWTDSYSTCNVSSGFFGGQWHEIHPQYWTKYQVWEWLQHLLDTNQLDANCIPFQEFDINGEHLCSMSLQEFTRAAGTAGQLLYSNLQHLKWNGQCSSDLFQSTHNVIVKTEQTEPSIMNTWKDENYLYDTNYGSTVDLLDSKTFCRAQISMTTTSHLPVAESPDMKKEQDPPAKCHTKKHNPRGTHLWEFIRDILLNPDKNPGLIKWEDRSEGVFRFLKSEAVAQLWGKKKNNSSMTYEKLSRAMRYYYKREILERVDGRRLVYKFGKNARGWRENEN
# Outline: as §1
# SPI1 = SPI1 (Homo sapiens, UniProt P17947 1-270); conditions: protein: recombinant; tags: N-terminal GST; dsDNA, one strand shown
# Outline: as §1
# SPIB = SPIB (Homo sapiens, UniProt Q01892 1-262); conditions: protein: recombinant; tags: N-terminal GST; dsDNA, one strand shown
# Outline: as §1
# ELK3 = target: T6, ELK3 (Homo sapiens, UniProt P41970 1-407); conditions: protein: recombinant; tags: N-terminal GST; dsDNA, one strand shown
# T6 sequence: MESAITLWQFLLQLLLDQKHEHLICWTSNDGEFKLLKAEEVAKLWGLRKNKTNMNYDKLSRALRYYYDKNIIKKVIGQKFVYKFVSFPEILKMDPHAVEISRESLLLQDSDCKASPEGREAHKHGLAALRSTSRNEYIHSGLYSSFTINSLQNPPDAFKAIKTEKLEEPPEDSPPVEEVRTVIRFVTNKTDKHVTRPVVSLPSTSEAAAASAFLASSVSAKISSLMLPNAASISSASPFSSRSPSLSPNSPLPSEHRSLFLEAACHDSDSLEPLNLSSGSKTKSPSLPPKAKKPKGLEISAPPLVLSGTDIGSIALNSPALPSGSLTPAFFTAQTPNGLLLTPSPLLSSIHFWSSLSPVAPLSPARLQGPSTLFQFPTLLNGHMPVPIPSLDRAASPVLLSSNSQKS
# Outline: as §1
# FEV = target: T7, FEV (Homo sapiens, UniProt Q99581 1-238); conditions: protein: recombinant; tags: N-terminal GST; dsDNA, one strand shown
# T7 sequence: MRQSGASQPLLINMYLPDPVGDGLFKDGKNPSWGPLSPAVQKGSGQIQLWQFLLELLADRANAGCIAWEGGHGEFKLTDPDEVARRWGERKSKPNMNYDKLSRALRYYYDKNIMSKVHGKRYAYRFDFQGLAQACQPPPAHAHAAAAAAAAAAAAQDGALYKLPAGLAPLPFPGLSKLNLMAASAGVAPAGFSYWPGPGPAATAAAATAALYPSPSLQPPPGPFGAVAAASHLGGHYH
# Outline: as §1
# ETV5 = ETV5 (Homo sapiens, UniProt P41161 1-510); conditions: protein: recombinant; tags: N-terminal GST; dsDNA, one strand shown
# Outline: as §1
# HSF1 = HSF1 (Homo sapiens, UniProt Q00613 1-529); conditions: protein: recombinant; tags: N-terminal GST; chain copies: 3; dsDNA, one strand shown
# Outline: as §1
# SPIC = target: T8, SPIC (Homo sapiens, UniProt Q8N5J4 1-248); conditions: protein: recombinant; tags: N-terminal GST; dsDNA, one strand shown
# T8 sequence: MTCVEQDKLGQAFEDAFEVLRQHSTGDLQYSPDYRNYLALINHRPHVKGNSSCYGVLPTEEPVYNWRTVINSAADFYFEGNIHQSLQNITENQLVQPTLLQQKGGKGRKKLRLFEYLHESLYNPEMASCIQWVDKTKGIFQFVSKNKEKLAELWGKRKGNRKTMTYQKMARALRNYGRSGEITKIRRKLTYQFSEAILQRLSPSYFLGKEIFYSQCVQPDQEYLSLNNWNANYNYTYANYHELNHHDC
# Outline: as §1
# ELF4 = ELF4 (Homo sapiens, UniProt Q99607 1-663); conditions: protein: recombinant; tags: N-terminal GST; dsDNA, one strand shown
# Outline: as §1
# ELK4 = target: T9, ELK4 (Homo sapiens, UniProt P28324-2 1-405); conditions: protein: recombinant; tags: N-terminal GST; dsDNA, one strand shown
# T9 sequence: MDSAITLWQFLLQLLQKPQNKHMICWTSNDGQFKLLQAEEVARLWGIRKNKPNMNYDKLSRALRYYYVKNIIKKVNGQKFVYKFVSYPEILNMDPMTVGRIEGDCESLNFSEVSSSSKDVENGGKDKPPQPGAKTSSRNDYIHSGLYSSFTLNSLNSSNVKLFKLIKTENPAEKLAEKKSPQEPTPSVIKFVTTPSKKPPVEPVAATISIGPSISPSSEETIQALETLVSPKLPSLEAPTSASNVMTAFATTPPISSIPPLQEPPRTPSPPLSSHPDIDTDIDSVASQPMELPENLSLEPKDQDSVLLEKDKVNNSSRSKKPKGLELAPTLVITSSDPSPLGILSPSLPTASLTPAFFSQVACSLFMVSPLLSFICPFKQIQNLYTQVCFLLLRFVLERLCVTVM
# Outline: as §1
# ETV2 = target: T10, ETV2 (Homo sapiens, UniProt O00321 1-342); conditions: protein: recombinant; tags: N-terminal GST; dsDNA, one strand shown
# T10 sequence: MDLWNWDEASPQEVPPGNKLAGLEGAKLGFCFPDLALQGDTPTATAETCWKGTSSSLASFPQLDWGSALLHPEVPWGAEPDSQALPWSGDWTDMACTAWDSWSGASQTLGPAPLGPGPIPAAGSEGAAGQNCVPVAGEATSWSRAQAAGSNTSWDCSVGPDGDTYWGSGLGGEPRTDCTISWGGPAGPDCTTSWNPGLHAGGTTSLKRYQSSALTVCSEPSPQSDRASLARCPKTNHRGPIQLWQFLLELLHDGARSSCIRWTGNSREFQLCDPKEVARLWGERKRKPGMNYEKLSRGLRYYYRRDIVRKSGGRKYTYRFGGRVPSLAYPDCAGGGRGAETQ
# Outline: as §1
# ELF3 = target: T11, ELF3 (Homo sapiens, UniProt P78545 1-371); conditions: protein: recombinant; tags: N-terminal GST; dsDNA, one strand shown
# T11 sequence: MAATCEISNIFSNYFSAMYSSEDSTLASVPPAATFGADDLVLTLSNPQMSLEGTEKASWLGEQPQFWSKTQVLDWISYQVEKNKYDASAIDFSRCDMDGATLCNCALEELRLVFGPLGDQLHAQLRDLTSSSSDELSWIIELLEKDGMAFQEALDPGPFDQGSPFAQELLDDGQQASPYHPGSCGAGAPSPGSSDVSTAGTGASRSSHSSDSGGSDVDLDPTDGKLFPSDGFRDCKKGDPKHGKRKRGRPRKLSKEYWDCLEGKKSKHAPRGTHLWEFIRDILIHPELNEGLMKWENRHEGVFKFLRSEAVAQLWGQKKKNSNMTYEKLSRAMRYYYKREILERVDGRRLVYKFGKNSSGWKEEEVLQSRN
# Outline: as §1
# CRX = CRX (Homo sapiens, UniProt O43186 1-299); conditions: protein: recombinant; tags: N-terminal GST; dsDNA, one strand shown
# Outline: as §1
# ETV1 = ETV1 (Homo sapiens, UniProt P50549 1-477); conditions: protein: recombinant; tags: N-terminal GST; dsDNA, one strand shown
# Outline: as §1
# Sequence of ETV5 (P41161 whole entry): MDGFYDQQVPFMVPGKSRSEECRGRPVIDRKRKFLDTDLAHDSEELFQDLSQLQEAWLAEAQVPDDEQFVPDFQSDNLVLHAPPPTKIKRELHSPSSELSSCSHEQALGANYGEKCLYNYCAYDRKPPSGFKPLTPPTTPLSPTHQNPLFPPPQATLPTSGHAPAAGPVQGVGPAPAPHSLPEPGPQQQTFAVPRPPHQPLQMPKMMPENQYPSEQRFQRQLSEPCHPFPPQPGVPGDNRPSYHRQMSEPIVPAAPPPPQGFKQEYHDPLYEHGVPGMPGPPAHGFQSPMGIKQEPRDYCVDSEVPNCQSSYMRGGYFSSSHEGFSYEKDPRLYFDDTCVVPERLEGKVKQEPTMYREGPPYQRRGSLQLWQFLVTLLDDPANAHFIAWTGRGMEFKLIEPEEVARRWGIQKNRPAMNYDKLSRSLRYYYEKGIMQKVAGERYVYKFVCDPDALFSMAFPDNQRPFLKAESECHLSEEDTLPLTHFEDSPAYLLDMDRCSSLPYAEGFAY
# Sequence of CRX (O43186 whole entry): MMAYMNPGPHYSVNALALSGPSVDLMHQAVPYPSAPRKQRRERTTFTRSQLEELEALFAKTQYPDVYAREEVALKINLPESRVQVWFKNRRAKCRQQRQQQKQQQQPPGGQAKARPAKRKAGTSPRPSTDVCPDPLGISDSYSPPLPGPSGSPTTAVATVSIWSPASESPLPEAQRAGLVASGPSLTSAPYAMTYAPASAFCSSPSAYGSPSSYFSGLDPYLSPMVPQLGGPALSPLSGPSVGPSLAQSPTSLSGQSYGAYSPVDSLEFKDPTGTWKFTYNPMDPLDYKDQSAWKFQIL
# Sequence of ELF1 (P32519 whole entry): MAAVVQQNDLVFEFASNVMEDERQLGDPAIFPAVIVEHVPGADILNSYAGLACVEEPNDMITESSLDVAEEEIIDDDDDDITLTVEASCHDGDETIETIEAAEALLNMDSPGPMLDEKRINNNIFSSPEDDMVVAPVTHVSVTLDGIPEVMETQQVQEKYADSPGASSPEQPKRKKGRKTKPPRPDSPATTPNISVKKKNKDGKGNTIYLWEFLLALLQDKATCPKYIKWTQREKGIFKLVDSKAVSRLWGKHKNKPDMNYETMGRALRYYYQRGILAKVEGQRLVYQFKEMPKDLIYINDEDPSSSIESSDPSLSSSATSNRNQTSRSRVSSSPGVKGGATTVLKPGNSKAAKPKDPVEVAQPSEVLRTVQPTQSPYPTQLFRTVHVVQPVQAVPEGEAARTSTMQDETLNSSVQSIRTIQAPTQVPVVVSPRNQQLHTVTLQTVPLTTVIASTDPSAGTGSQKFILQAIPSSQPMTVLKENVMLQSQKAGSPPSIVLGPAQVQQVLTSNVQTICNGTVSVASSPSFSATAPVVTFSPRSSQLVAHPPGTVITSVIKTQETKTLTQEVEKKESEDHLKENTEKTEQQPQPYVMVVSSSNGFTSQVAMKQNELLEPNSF
# Sequence of ETV1 (P50549 whole entry): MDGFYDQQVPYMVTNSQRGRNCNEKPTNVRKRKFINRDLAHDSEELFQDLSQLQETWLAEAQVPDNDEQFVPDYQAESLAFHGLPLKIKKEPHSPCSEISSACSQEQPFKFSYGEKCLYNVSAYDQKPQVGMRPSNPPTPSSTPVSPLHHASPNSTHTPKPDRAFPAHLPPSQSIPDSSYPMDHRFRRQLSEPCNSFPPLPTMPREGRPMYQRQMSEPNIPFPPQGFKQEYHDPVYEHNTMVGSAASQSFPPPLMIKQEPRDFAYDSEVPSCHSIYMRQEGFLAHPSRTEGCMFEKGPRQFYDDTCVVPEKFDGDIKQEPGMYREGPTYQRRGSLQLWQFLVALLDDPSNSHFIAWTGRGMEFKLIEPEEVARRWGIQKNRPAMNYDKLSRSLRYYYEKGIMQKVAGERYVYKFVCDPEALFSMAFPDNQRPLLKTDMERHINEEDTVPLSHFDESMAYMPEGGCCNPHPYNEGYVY
# Sequence of SPIB (Q01892 whole entry): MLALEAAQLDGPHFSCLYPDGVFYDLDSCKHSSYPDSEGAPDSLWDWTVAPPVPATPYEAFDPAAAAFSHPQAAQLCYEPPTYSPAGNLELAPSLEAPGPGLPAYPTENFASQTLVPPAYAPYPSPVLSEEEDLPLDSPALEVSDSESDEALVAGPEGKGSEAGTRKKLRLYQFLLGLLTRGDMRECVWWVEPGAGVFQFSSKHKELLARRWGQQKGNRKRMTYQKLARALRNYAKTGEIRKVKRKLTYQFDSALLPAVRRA
# Sequence of HSF1 (Q00613 whole entry): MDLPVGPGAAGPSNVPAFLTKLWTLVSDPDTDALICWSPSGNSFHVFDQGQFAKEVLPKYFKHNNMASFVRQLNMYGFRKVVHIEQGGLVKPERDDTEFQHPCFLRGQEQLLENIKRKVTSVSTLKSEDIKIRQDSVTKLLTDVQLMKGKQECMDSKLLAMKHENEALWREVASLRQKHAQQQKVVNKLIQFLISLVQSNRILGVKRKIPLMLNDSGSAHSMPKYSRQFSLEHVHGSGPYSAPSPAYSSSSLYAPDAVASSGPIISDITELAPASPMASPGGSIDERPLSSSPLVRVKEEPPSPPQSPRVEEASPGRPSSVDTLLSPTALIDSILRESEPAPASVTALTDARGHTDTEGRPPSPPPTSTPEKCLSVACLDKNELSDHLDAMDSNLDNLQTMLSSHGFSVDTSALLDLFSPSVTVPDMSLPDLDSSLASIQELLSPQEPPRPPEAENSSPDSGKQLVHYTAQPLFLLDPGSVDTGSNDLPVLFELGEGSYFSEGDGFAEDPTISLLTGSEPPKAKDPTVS
# Sequence of ELF4 (Q99607 whole entry): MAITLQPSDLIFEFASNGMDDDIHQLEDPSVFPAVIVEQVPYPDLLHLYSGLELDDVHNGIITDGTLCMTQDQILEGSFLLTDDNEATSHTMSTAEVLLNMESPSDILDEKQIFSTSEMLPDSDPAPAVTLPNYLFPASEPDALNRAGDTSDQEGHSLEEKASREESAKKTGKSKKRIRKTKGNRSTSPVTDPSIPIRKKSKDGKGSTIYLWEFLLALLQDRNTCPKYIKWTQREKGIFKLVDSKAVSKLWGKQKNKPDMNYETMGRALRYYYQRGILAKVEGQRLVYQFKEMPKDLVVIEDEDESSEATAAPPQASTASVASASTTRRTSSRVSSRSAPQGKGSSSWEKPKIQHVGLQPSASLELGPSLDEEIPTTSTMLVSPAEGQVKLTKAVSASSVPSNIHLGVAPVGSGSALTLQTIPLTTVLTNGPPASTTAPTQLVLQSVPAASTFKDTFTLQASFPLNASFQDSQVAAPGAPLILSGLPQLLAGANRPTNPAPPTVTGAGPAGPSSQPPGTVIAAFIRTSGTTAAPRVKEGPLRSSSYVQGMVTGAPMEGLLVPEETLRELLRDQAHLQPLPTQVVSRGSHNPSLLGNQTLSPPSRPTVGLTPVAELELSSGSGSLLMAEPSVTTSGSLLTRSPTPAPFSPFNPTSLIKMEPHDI
sequence,measurement,setting,value
ACCCTC,binding signal,FLI1,"1.2 fold enrichment (6-mer frequency, TF over GST control)"
same,binding signal,ELK1,"1.27 fold enrichment (6-mer frequency, TF over GST control)"
same,binding signal,GABPA,"1.15 fold enrichment (6-mer frequency, TF over GST control)"
same,binding signal,ERG,"1.1 fold enrichment (6-mer frequency, TF over GST control)"
same,binding signal,ELF1,"1.13 fold enrichment (6-mer frequency, TF over GST control)"
same,binding signal,EHF,"1.1 fold enrichment (6-mer frequency, TF over GST control)"
same,binding signal,SPI1,"1.12 fold enrichment (6-mer frequency, TF over GST control)"
same,binding signal,SPIB,"1.14 fold enrichment (6-mer frequency, TF over GST control)"
same,binding signal,ELK3,"1.31 fold enrichment (6-mer frequency, TF over GST control)"
same,binding signal,FEV,"1.15 fold enrichment (6-mer frequency, TF over GST control)"
same,binding signal,ETV5,"1.2 fold enrichment (6-mer frequency, TF over GST control)"
same,binding signal,HSF1,"1.11 fold enrichment (6-mer frequency, TF over GST control)"
same,binding signal,SPIC,"1.24 fold enrichment (6-mer frequency, TF over GST control)"
same,binding signal,ELF4,"1.25 fold enrichment (6-mer frequency, TF over GST control)"
same,binding signal,ELK4,"1.01 fold enrichment (6-mer frequency, TF over GST control)"
same,binding signal,ETV2,"1.15 fold enrichment (6-mer frequency, TF over GST control)"
same,binding signal,ELF3,"1.12 fold enrichment (6-mer frequency, TF over GST control)"
same,binding signal,CRX,"1.11 fold enrichment (6-mer frequency, TF over GST control)"
same,binding signal,ETV1,"1.14 fold enrichment (6-mer frequency, TF over GST control)"
